Data from the supplement of paper PMC10849652.
The full data set covers some 7,900 targets. This sample favours those with a hit. About 0.6% of all pairs of compound and target were hits. Unmarked numbers belong to inactive results.

How the values were obtained:
Assay in all cases: log2 fold change, soluble protein after heating vs DMSO (PISA); higher = thermal stabilisation; K562 cells, 10 uM, 30 min; active = over 0.2 and 3.5 SD of the protein, either way, in both replicates (recomputed)
[1] = compound: C1=CC=C(C=C1)[C@H](COC2=CC3=C(C=C2)NC(=O)N3)NC(=O)C4=CC=CN(C4=O)CC5=CC(=C(C=C5)F)F
How it was run: (§1)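 Aliquots of K562 cells (2×10^6 cells/mL) treated with 10 μM compound for 30 min were heated for 3 min over 48°C-58°C. After pooling and extraction in PBS with 0.5% NP-40 at 4°C, soluble protein from a 21,000xg, 90 min spin was quantified by TMTpro 16plex LC-MS/MS with channel sums equalised. Thermal stability is expressed against control samples, from duplicates, as a log2 fold change.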

[2] = compound: CC1=C(SC2=C1C(=N[C@H](C3=NN=C(N32)C)CC(=O)N)C4=CC=C(C=C4)Cl)C
How it was run: as §1

[3] = compound: CC1=C2C(=CC=C1)N=C(N(C2=O)C3=CC=CC=C3C)CN4C=NC5=C(N=CN=C54)N
How it was run: as §1

[4] = compound: Cc1sc2c(c1C)C(c1ccc(Cl)cc1)=N[C@@H](CC(=O)OC(C)(C)C)c1nnc(C)n1-2
How it was run: as §1

[5] = compound: c1ccc([C@@H]2C[C@H]2NC2CCNCC2)cc1
How it was run: as §1

Sequence of UniProt Q9Y6D6 (Q9Y6D6 whole entry, looked up): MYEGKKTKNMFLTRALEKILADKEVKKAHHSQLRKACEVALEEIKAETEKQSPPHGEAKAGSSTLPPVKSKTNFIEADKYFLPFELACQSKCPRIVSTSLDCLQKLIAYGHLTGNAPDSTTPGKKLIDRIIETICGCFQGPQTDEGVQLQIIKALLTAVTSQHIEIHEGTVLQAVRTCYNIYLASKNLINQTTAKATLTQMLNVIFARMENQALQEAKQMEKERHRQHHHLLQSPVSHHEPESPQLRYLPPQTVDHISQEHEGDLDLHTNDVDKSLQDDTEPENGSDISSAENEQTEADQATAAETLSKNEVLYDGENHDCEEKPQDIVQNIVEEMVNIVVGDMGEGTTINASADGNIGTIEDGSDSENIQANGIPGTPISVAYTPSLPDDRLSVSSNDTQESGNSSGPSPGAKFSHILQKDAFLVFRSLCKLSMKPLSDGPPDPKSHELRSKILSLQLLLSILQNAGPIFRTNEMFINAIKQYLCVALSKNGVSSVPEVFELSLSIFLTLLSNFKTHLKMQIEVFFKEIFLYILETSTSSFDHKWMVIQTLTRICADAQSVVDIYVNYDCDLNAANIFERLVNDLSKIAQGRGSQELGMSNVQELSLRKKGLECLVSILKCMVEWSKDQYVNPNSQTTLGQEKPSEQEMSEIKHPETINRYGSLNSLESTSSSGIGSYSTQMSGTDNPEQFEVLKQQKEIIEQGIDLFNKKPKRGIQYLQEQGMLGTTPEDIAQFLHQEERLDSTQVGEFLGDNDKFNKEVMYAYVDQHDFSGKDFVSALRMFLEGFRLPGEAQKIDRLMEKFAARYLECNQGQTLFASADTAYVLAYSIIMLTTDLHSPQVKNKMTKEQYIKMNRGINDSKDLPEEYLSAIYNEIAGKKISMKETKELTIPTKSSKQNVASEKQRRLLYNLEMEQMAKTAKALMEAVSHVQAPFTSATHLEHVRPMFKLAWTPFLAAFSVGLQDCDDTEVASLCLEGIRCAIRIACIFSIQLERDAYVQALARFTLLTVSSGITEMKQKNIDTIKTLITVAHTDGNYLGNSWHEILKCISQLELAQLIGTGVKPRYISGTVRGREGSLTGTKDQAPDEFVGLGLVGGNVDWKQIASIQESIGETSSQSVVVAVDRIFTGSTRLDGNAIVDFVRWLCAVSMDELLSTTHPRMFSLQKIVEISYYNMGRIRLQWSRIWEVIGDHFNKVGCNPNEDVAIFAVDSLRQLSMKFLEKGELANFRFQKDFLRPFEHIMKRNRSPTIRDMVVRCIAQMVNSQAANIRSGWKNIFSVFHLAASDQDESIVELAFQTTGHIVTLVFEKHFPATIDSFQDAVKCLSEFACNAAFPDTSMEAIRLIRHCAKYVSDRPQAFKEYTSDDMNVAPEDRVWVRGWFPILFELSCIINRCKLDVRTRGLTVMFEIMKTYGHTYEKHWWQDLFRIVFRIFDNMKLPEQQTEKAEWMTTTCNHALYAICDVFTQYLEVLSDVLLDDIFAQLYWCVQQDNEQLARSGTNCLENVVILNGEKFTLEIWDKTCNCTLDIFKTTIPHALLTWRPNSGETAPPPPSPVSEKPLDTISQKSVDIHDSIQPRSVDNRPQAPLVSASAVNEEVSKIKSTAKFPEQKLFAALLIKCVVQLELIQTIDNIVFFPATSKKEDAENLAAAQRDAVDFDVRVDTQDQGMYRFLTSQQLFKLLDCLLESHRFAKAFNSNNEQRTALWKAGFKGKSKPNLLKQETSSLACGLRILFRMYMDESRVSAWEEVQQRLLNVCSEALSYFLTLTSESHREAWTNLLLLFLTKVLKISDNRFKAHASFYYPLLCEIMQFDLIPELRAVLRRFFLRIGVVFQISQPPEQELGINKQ
Sequence of UniProt Q9H845 (Q9H845 whole entry, looked up): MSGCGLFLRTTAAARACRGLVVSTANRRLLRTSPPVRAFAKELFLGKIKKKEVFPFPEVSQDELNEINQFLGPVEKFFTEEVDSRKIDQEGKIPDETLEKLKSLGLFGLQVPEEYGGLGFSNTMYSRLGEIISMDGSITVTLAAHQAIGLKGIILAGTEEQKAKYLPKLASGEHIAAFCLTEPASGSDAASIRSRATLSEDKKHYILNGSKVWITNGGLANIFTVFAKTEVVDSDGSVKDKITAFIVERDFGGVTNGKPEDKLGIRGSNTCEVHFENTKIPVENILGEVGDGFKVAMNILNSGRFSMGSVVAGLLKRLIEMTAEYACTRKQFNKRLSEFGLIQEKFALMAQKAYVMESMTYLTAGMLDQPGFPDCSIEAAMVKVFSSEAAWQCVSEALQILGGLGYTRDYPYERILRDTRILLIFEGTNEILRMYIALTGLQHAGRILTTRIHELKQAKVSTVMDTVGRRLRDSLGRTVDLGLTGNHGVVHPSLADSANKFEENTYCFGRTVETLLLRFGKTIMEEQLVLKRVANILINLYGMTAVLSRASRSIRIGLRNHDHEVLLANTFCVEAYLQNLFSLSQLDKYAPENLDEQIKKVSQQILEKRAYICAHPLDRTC
Sequence of UniProt O15440 (O15440 whole entry, looked up): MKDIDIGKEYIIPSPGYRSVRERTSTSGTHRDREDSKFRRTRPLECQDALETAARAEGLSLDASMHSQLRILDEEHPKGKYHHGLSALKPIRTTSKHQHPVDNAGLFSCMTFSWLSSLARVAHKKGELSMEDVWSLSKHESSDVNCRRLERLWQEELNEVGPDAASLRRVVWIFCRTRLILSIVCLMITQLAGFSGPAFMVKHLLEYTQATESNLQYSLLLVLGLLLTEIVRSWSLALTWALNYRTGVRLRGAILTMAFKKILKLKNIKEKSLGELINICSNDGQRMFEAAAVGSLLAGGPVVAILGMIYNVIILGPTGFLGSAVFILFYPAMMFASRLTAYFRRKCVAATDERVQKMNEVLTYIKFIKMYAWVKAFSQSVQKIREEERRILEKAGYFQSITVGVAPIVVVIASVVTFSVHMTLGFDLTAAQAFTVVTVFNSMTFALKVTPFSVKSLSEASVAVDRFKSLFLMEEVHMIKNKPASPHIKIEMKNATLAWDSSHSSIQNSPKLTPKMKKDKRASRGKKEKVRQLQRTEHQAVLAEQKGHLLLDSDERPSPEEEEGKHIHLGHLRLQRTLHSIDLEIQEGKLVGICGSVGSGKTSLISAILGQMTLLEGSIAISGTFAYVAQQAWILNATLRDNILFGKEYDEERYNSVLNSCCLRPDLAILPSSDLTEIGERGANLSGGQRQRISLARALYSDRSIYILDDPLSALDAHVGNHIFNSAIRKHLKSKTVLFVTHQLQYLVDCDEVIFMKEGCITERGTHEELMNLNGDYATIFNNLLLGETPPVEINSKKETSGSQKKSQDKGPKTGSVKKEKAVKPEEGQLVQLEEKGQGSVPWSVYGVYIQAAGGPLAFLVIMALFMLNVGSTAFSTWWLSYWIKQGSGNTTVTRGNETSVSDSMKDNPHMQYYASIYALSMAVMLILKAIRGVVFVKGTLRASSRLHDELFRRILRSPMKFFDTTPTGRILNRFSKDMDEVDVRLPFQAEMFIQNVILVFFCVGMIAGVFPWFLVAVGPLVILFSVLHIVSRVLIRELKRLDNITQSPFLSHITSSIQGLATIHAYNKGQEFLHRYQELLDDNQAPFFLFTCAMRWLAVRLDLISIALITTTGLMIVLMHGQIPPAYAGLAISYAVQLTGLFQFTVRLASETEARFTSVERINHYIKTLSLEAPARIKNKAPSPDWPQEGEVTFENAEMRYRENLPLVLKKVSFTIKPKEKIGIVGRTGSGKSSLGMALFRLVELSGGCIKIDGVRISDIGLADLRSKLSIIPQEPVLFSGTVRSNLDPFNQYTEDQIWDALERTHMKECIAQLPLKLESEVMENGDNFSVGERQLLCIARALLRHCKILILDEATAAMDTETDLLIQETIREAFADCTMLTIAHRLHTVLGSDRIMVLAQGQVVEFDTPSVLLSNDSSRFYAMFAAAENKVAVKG
Sequence of UniProt Q9UKV5 (Q9UKV5 whole entry, looked up): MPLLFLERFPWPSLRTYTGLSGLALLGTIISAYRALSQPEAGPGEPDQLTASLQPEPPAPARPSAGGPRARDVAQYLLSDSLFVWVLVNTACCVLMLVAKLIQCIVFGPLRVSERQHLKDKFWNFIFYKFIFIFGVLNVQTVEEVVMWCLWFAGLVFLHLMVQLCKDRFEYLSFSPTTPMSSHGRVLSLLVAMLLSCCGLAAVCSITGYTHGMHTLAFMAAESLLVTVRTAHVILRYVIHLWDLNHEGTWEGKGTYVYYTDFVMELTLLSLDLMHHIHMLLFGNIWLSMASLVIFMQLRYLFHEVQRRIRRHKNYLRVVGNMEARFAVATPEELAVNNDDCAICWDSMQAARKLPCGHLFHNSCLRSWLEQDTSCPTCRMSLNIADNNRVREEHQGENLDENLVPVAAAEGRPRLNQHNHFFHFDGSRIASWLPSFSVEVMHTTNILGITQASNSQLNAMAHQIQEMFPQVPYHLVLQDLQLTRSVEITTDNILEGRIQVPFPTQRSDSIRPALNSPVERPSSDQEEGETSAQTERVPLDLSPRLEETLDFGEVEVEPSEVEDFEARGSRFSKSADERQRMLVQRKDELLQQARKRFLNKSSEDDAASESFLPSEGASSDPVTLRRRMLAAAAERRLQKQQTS
Sequence of UniProt O43865 (O43865 whole entry, looked up): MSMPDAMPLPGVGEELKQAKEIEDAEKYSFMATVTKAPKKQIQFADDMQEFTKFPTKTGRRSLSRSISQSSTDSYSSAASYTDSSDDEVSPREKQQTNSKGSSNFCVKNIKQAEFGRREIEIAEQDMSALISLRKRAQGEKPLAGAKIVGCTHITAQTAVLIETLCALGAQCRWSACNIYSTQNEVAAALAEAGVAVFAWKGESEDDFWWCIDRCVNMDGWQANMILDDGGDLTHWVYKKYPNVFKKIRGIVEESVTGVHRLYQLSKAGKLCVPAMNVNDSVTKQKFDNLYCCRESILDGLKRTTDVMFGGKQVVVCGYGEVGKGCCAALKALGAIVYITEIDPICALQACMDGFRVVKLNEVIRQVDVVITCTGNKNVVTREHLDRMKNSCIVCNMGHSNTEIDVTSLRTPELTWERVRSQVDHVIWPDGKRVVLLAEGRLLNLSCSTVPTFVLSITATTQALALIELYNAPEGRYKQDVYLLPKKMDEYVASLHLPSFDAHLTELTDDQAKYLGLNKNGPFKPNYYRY

Target | log2 fold change [1] | log2 fold change [2] | log2 fold change [3] | log2 fold change [4] | log2 fold change [5]
ATP1A1 (UniProt P05023) | 0.009 | 0.051 | -0.045 | 0 | -0.01
ADAMTS5 (UniProt Q9UNA0) | 0.149 | 0.106 | 0.152 | -0.076 | -0.028
BRD4 (UniProt O60885) | -0.116 | 2.22 (active) | 0.141 | 1.99 (active) | 0.029
AMFR (UniProt Q9UKV5) | -0.043 | -0.004 | 0.023 | 0.024 | -0.046
ARL4A (UniProt P40617) | -0.027 |  |  |  | 
ABCC5 (UniProt O15440) | -0.034 | 0.082 | -0.02 | -0.001 | -0.025
ARFGEF1 (UniProt Q9Y6D6) | -0.012 | 0.034 | 0.014 | -0.063 | -0.061
AHCYL1 (UniProt O43865) | 0.057 | -0.004 | 0.014 | -0.03 | -0.037
ACAD9 (UniProt Q9H845) | 0.012 | 0.028 | 0.031 | 0.022 | 0.009
ATP6V0A2 (UniProt Q9Y487) | 0.018 | -0.044 | -0.007 | -0.059 | -0.014
